Screens deposited in PubChem by National Center for Advancing Translational Sciences (NCATS).
The list is not random: actives were taken first. Their share in the collection is about 3.9%.
TGFb inhibitor: qHTS for Inhibitors of TGF-b | HepG2 CAGA-GFP TGF-b/SMAD3 reporter, GFP fluorescence, 18 h; TGF-beta stimulated, 500 pg/mL final | Potency, µM (series often up to 46.1 µM), without a hit: at the highest dose activity, negative = inhibition, actives largely listed as inhibitors | actives 1.2% (n = 410,000) | AID 588855, 2011; note: % is set by controls: 0 for no effect and ±100 for the full control effect; nearly all actives have a fitted effect of over 65% in size
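TGF-beta reporter screen: HEPG2 CAGA-GFP, 1% FBS, 500 pg/mL TGF-beta final, 18 h; per-cell GFP summed per well; curves fitted and categorized by class.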
HepG2 tox: qHTS for Inhibitors of TGF-b: Cytotox Counterscreen. Potency, µM (series often up to 46.1 µM), for the others: top-dose activity change, negative = cytotoxicity, hits mostly cytotoxic. HepG2 CAGA-GFP viability, ATP luminescence, 18 h. actives 0.76% (n = 410,000)
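HepG2 CAGA-GFP cells (1000/well, DMEM with 1% FBS) received compound, then TGF-beta at 500 pg/mL final, and were incubated 18 hours at 37 degrees C. Viability was read by CellTiter-Glo luminescence. Media-only wells were set as complete cell-killing and DMSO as no toxicity.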
ATXN viability: Viability Counterscreen for Primary qHTS for Inhibitors of ATXN expression | S2 cells (HEK-293 line with an ATXN2-luciferase reporter) viability, CellTiter-Fluor protease fluorescence, 24 h | Potency, µM (top dose mostly 56.7 µM), actives largely listed as cytotoxic | actives 0.49% (n = 400,000); note: nearly all actives have a fitted effect of over 40% in size
ATXN2 expr inh: Primary qHTS for Inhibitors of ATXN expression | Potency, µM (top dose mostly 57 µM), inactives show top-dose activity change, negative = inhibition, actives largely listed as inhibitors | HEK-293 ATXN2-luciferase reporter, luminescence, 24 h | actives 0.72% (n = 360,000); note: % is set by controls: 0 for no effect and ±100 for the full control effect; nearly all actives have a fitted effect of over 55% in size
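qHTS (up to 57 uM final) was run with 24 h compound exposure of reporter cells at 37 °C. Each well was multiplexed: SteadyGlo luminescence measured ATXN2-luciferase expression after a fluorogenic Gly-Phe-AFC viability readout (25 uM final).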
HT1080-NT tox: qHTS for induction of synthetic lethality in tumor cells producing 2HG: qHTS for the HT-1080-NT fibrosarcoma cell line | HT-1080-NT fibrosarcoma viability, CellTiter-Glo ATP luminescence, 48 h | Potency, µM (highest dose often 46.1 µM), inactives show at the top dose activity, negative = less viability, hits mostly cytotoxic | actives 1.6% (n = 360,000) | AID 686970, 2013;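 note: NT is the 2HG producing partner of a matched IDH1 knockdown line; 0% = DMSO-treated cells and -100% = media-only wells without cells; nearly all actives have a fitted effect of over 55% in size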
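HT-1080-NT fibrosarcoma cells (2HG-overproducing), 750 cells/well in RPMI with 5% FBS, dosed after 2 h and incubated 48 h at 37C. CellTiter-Glo luminescence normalized to DMSO and no-cell wells; concentration-response curves fitted and classed.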
HT1080 IDH1KD tx: qHTS for induction of synthetic lethality in tumor cells producing 2HG: qHTS for the HT-1080-IDH1KD cell line | Potency, µM (titrated, usually from 46.1 µM), for inactives: top-dose activity, negative = toxicity, actives largely listed as cytotoxic | actives 2% (n = 360,000) | HT-1080 IDH1 knockdown viability, ATP luminescence, 48 h | AID 686971, 2013;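 note: 0% = DMSO wells and -100% = cell-free medium wells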
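Using the IDH1-knockdown HT-1080 line run in the same batch and compound series as the NT line, viability after 48 h at 37 °C was determined by CellTiter-Glo luminescence and expressed as % activity.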
* hit, by the source's call; i = inactive; ? = inconclusive; · = no result shown; [ ] = another dose, or the depositor's remark. Calls come from the whole dose curve; as a rule, active = well fitted curve in the direction sought with a large enough effect; inconclusive = small, poorly fitted or top-dose-only effect, or another doubt; inactive = no such curve, though single readings can be large; an effect the other way counts as inactive or inconclusive. Potency is the fitted concentration of half-maximal effect.

SMILES | TGFb inhibitor | HepG2 tox | ATXN viability | ATXN2 expr inh | HT1080-NT tox | HT1080 IDH1KD tx
CS(=O)(=O)N1N=C(c2cccs2)CC1c1ccccc1O (configuration not stated) | 1% | -23% | i | 0%[11.3 µM] | 3% | -4%
CC(=O)Nc1ccc(N=Nc2ccccc2)cc1 | -6% | -2% | i | 65% | 1% | 0%
Cc1cc(Br)c2c(c1)/C(=C/C(=O)c1cccs1)C(=O)N2 | ? | -18% | ? | ? | ? | -22%
Cc1ccc(/C=C/C(=O)c2ccccc(=O)c2O)cc1C | 10µM* | -48% | ? | ? | 18µM* | ?
COc1cc(N=Nc2cccc(S(N)(=O)=O)c2)c2ccccc2c1N | 0% | -29% | · | 25% | 21µM* | 15µM*
O=C(Nc1ccc(Oc2cccnc2)cc1)c1ccc([N+](=O)[O-])cc1 | -7% | -26% | i | -26%[11.3 µM] | -4% | -9%
O=C(NN=Cc1c(O)ccc2ccccc12)c1ccncc1 | ? | -10% | i | ? | ? | ?
Cc1cccc(CCNC(=O)c2cnc3c(C)cccn3c2=O)c1 | -13% | -29% | i | 19% | · | ·
COC(=O)C1=C(\O)CCCC/C=C\1C(=O)O | 14% | 2.8µM* | i | 13% | -4% | 1%
CCCNS(=O)(=O)Nc1ncnc(OCCOc2ncc(Br)cn2)c1-c1ccc(Br)cc1 | · | · | · | 16% | · | ·
Cc1ccc(NC(=O)c2cc(-n3cnnc3)ccc2Cl)cc1 | 11% | -9% | i | -8% | 6% | 11%
O=C(NCc1ccc(Cl)cc1)C1CCN(c2ncnc3c2nc2n3CCCCC2)CC1 | -3% | 6% | · | · | · | ·
Cc1cc(/C=C(\C#N)C(=O)N2CCCCC2)cc(C)c1O | 2% | -5% | i | -1% | 16µM* | 18µM*
CO[C@@H]1[C@@H](OC2OC(C)C(OC3CC(C)(O)C(OC(=O)CC(C)C)C(C)O3)C(N(C)C)C2O)[C@@H](CC=O)C[C@@H](C)C(=O)/C=C\C2O[C@H]2C[C@@H](C)OC(=O)C[C@H]1OC(C)=O (some centres not stated) | ? | 2% | · | · | · | ·
Cc1nn(-c2ccccc2)c2c1N(CCCC(=O)NC(C)c1ccccc1)C(=O)CS2 (configuration not stated) | ? | -16% | ? | -24% | · | ·
CC1(O)CC(c2ccc(Cl)cc2)=NN1C(=O)c1ccc([N+](=O)[O-])cc1 (configuration not stated) | ? | -38% | i | ? | 10µM* | 16µM*
COc1ccc(N=c2cc(-c3ccc(O)cc3)oc3ccccc23)cc1 | ? | 4% | i | -23%[11.3 µM] | 15µM* | 16µM*
COc1cc(CC(=O)OCC(=O)c2ccc3c(c2)OCCO3)cc(OC)c1OC | -26% | -6% | ? | 6% | 1.6µM* | 1.5µM*
O=C(/C=C\c1ccco1)Oc1cccc2cccnc12 | 3.2µM* | -74% | i | · | ? | 15µM*
COc1cccc(Nc2nc(C(N)COCc3ccccc3)cs2)n1 (configuration not stated) | ? | 11µM* | i | -22% | 18µM* | ?
Cc1ccc(NC(=O)/C=C/c2ccc([N+](=O)[O-])s2)cc1 | -30% | -13% | i | -18% | ? | ?
O=C(/C=C/c1ccco1)Oc1cccc2cccnc12 | ? | -47% | ? | -38% | ? | 21µM*
O=C(C[n+]1ccncc1)c1ccc(Br)cc1 | -13% | -37% | · | · | · | ·
COc1cc(Cl)c(C)cc1Nc1c2c(nc3ccccc13)CCC2 | 16µM* | 11µM* | 14µM* | ? | · | ·
Cc1cccc(N2CCN(C3C(=O)Nc4ccccc4-n4nnnc43)CC2)c1C (configuration not stated) | · | · | · | · | ? | 10µM*
SMILES | TGFb inhibitor | HepG2 tox | ATXN viability | ATXN2 expr inh | HT1080-NT tox | HT1080 IDH1KD tx
Cc1cc(O)c(C(C)C)cc1NC(=S)Nc1cc(C(C)C)c(O)cc1C | 10µM* | 4% | ? | ? | 1% | -16%
O=C(Cc1ccc(Cl)cc1)c1c[nH]c(C(=O)NCc2cccnc2)c1 | -28% | 7% | 2.5µM* | · | -15% | ?
CC(=NNC(=S)Nc1cccc(Cl)c1)c1ccccn1 | ? | -48% | ? | ? | 18µM* | ?
CCCCc1c(-c2ccc(OC)cc2)ncn1CCc1ccccc1OC | · | · | · | ? | 16µM* | 16µM*
CCCCOC(=O)c1ccc(NC(=O)c2ccc3c(c2)CCN3S(=O)(=O)c2ccccc2)cc1 | -1% | -11% | · | · | · | ·
CN(C)c1ccc(C(CNS(=O)(=O)c2ccc(Br)cc2)N2CCOCC2)cc1 (configuration not stated) | ? | -23% | · | · | · | ·
O=C(NCC1CCC2(CCN(Cc3c[nH]c4ccccc34)CC2)O1)C1CCOCC1 (configuration not stated) | · | · | i | · | · | ·
CCCCN(CCCC)Cc1ccc(C(=O)NNC(=O)Nc2ccc(F)cc2)o1 | 0% | 18µM* | i | -7% | 0% | -6%
CCOC(=O)C1=C(C)NC(=S)N(C(C)=O)C1c1ccc(OC)c(OC)c1 (configuration not stated) | 18% | 4% | ? | -9% | ? | ?
O=C(Nc1nc(-c2ccccn2)cs1)c1cc(Cl)ccc1[N+](=O)[O-] | 11µM* | 6% | i | 7.5µM* | ? | ?
Clc1ccc(Cn2ncc3c(NCc4ccccc4)ncnc32)cc1 | 2% | -30% | ? | -24% | 5.8µM* | 4.6µM*
